# Publication PMC10726135, “HNF4α isoforms regulate the circadian balance between carbohydrate and lipid metabolism in the liver”
# Whole data set: some 18,000 sequences, median “log2 normalized intensity” near 0.39, cut for the highest 2% near 6.6. What follows is part of a selection rich in the highest values, with near analogues and random picks from the rest.
# Molecular target: T1, HNF4alpha2 (COS-7 nuclear extract) (Homo sapiens, UniProt P41235 1-474)
# T1 sequence: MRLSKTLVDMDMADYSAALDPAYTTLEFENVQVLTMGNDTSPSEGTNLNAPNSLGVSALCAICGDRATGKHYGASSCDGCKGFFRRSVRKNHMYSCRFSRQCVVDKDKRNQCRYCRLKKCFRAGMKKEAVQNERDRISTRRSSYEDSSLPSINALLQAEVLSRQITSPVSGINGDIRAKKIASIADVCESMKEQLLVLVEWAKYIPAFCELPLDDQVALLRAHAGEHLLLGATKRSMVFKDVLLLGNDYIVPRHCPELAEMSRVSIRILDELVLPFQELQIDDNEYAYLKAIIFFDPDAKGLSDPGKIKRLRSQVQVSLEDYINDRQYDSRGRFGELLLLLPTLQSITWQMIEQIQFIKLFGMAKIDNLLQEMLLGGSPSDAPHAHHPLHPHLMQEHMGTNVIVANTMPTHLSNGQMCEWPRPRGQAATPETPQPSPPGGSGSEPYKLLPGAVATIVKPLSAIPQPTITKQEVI
# Assay: protein-binding microarray; COS-7 nuclear extract on double-stranded Agilent 4x180k PBM; binding buffer, salt, pH and temperature not given in the material; high values mean tight binding
# Conditions: chain copies: 2; label: 3' end of strand 1 on the slide; dsDNA, one strand shown
# In short: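 The binding signal is Agilent software's gProcessedSignal after background correction and normalization. Arrays were a custom Agilent SurePrint G3 4x180k design of double-stranded ~60-nt oligonucleotides with ~44,000 test sequences in quadruplicate, probed with nuclear extracts of COS-7 cells transiently expressing a human HNF4α isoform. Scans were made at 2-µm resolution on an Agilent G2565CA scanner.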
row,Sequence,binding signal
1,AGCCCCAACCCACTGTTGCCCCTTCCAAAGGCCTAGGGAGATTAGAGTATCGGTCGA,4.68 log2 normalized intensity
2,GGTCAAAGAGCAATCATCAAGGTGGTTTCAGCCTAGGGAGATTAGAGTATCGGTCGA,1.71 log2 normalized intensity
3,TAATTCTTCTTTGAAAGTTTGGTGGACTTTGCCTAGGGAGATTAGAGTATCGGTCGA,6.32 log2 normalized intensity
4,CTTGTAAGCCACAGTACAAAGGTGAGCTTTGCCTAGGGAGATTAGAGTATCGGTCGA,3.57 log2 normalized intensity
5,TTTGCTCACTGTAACCTTTGCCCCCCAAGTGCCTAGGGAGATTAGAGTATCGGTCGA,8.54 log2 normalized intensity
6,AAGGGCAGCAGTAACCCCCCAGGAGCGAGTGCCTAGGGAGATTAGAGTATCGGTCGA,3.54 log2 normalized intensity
7,AGCTGGGCCTGTGCTGGGGACAAAAGCTGAGCCTAGGGAGATTAGAGTATCGGTCGA,-0.959 log2 normalized intensity
8,TCACAATTAAGCCAAACTTGGGTTTATGGCGCCTAGGGAGATTAGAGTATCGGTCGA,0.583 log2 normalized intensity
9,TATTTGGATAATGTGCCCTTTGTACCTGGGGCCTAGGGAGATTAGAGTATCGGTCGA,7.01 log2 normalized intensity
10,TTGAAGCTCCAAGATAGGAATGTACATAATGCCTAGGGAGATTAGAGTATCGGTCGA,1.11 log2 normalized intensity
11,ATACCCATTCACATGACCTTTGTCCGTTCCGCCTAGGGAGATTAGAGTATCGGTCGA,7.01 log2 normalized intensity
12,AAAATATGGACTTTGGAATTAAGAAAAGCTGCCTAGGGAGATTAGAGTATCGGTCGA,5.25 log2 normalized intensity
13,TGACCTTTGTCCTGGCACAACTGGATGGTGGCCTAGGGAGATTAGAGTATCGGTCGA,5 log2 normalized intensity
14,AGTGAAGGTTCAGTGAAGTAGTGTGTATGAGCCTAGGGAGATTAGAGTATCGGTCGA,2.27 log2 normalized intensity
15,CAAATGAATAATCCCCTCCTGGACTTTGGTGCCTAGGGAGATTAGAGTATCGGTCGA,4.73 log2 normalized intensity
16,TTCCTGGATTGTGAAACACAGGACTTGATCGCCTAGGGAGATTAGAGTATCGGTCGA,0.71 log2 normalized intensity
17,TTGGCTCTTATGTCCCTCCTGACCTTTGGAGCCTAGGGAGATTAGAGTATCGGTCGA,8.6 log2 normalized intensity
18,CTATCATTATCTCTCACTGCAGAAACTCTGGCCTAGGGAGATTAGAGTATCGGTCGA,1.35 log2 normalized intensity
19,CGGCTTGCGTCCCCAGGTGAACTCAGTCCTGCCTAGGGAGATTAGAGTATCGGTCGA,1.21 log2 normalized intensity
20,TTAGCTTCCTCCCTTGGAATGTGACCTTAGGCCTAGGGAGATTAGAGTATCGGTCGA,4.12 log2 normalized intensity
21,AGAGCCTAGTTCATTGCAATTACTCAATAAGCCTAGGGAGATTAGAGTATCGGTCGA,-0.91 log2 normalized intensity
22,CCTCCTGCCCTATGTCCTCCAGCTCTTGGGGCCTAGGGAGATTAGAGTATCGGTCGA,1.53 log2 normalized intensity

row,Sequence,binding signal
1,TTTGGAATTCCCTGCAAGGACAAAGGTCATGCCTAGGGAGATTAGAGTATCGGTCGA,6.87 log2 normalized intensity
2,TTCCTGAAGATCGCAGACTTTGGACTCTGCGCCTAGGGAGATTAGAGTATCGGTCGA,7.83 log2 normalized intensity
3,TGAACTTTGAACACCTCTTCTTTCTTCTCTGCCTAGGGAGATTAGAGTATCGGTCGA,3.92 log2 normalized intensity
4,TTCTTTTTTTTTTTTTTTTTTTTTTGAGATGCCTAGGGAGATTAGAGTATCGGTCGA,3 log2 normalized intensity
5,CCCTTTGACCTCTGCTTCCTGCTACAGAGCGCCTAGGGAGATTAGAGTATCGGTCGA,1.87 log2 normalized intensity
6,TAGCAATAATCTTTGAAATCTGCAAATAGAGCCTAGGGAGATTAGAGTATCGGTCGA,-0.0917 log2 normalized intensity
7,TTGCCCTTTGCCCAACCCTCTCCCACTCCCGCCTAGGGAGATTAGAGTATCGGTCGA,4.91 log2 normalized intensity
8,TTAACAAGCATTTTGTTCCCATTGATCATTGCCTAGGGAGATTAGAGTATCGGTCGA,1.23 log2 normalized intensity
9,ATGTGACCTTTTGGACCACAGAGTGACCTGGCCTAGGGAGATTAGAGTATCGGTCGA,5.16 log2 normalized intensity
10,TGCCTTATCTGGTTCAAAGGTCATTTCTGCGCCTAGGGAGATTAGAGTATCGGTCGA,6.58 log2 normalized intensity
11,GGGGACCTTTGGCCTTTACCTGTTACTTATGCCTAGGGAGATTAGAGTATCGGTCGA,3.57 log2 normalized intensity
12,TTGGAGAATGCCTTTTGTGTAGGAGTACACGCCTAGGGAGATTAGAGTATCGGTCGA,1.7 log2 normalized intensity
13,GTTATGAGTCTGTTGTCTAACATTTTTGACGCCTAGGGAGATTAGAGTATCGGTCGA,0.629 log2 normalized intensity
14,CCTGGTGACCTTTGTTTGGTCAAATACCTAGCCTAGGGAGATTAGAGTATCGGTCGA,2.9 log2 normalized intensity
15,GTGCCCTCATAAGAGACTTTGCCCTTTTTTGCCTAGGGAGATTAGAGTATCGGTCGA,5.63 log2 normalized intensity
16,GCCACCCTCCTCTCTGGGTCAAAGGTCATCGCCTAGGGAGATTAGAGTATCGGTCGA,9.58 log2 normalized intensity
17,GGACTTTGGCCCTCAGCCCAATGTGGTAGGGCCTAGGGAGATTAGAGTATCGGTCGA,5.47 log2 normalized intensity
18,CTGAACTTTAAACTGGTGTGTCTTGCCTTTGCCTAGGGAGATTAGAGTATCGGTCGA,2.06 log2 normalized intensity
19,AGTCTAACTTTGGACTTTTATGTTAAGATCGCCTAGGGAGATTAGAGTATCGGTCGA,2.25 log2 normalized intensity
20,CTTTGCCCTCCCTAAATCCAGAGGTATTTGGCCTAGGGAGATTAGAGTATCGGTCGA,1.88 log2 normalized intensity
21,TAATCCCTGAGCCTGGACCTTGGAATGTCAGCCTAGGGAGATTAGAGTATCGGTCGA,3.33 log2 normalized intensity
22,ATAGGAGGATTTTATTCAGGTGGCCACTGGGCCTAGGGAGATTAGAGTATCGGTCGA,1.03 log2 normalized intensity

row,Sequence,binding signal
1,TGCCTCTTTTCTGCTTTTGGAATTTGACCTGCCTAGGGAGATTAGAGTATCGGTCGA,7.84 log2 normalized intensity
2,GTAGTGGGGAGGGCATGGACTTTGGAATTAGCCTAGGGAGATTAGAGTATCGGTCGA,7.37 log2 normalized intensity
3,ATCCACCCATCCAAAGGTCAGCAATCTCAAGCCTAGGGAGATTAGAGTATCGGTCGA,2.93 log2 normalized intensity
4,ACTGAATGTGACCTTTTGGACCACAGAGTGGCCTAGGGAGATTAGAGTATCGGTCGA,5.39 log2 normalized intensity
5,TCCTGATCTTTGACCTGGAGCATGACCCTTGCCTAGGGAGATTAGAGTATCGGTCGA,4.86 log2 normalized intensity
6,ATCTACCCTTGACAATTCCTATTCATTCCCGCCTAGGGAGATTAGAGTATCGGTCGA,-0.0843 log2 normalized intensity
7,CAGCAGGGCACCGCCTCCACACCCCAGCCTGCCTAGGGAGATTAGAGTATCGGTCGA,3.03 log2 normalized intensity
8,TCTGTGTGTATGTGTGTGTACACATTGATAGCCTAGGGAGATTAGAGTATCGGTCGA,2.42 log2 normalized intensity
9,GACCATGTGATGTGAAGAGTGTGGACTTTCGCCTAGGGAGATTAGAGTATCGGTCGA,4.26 log2 normalized intensity
10,TCTGATCCCAATTTATCTTTCCAGATTGTTGCCTAGGGAGATTAGAGTATCGGTCGA,0.501 log2 normalized intensity
11,TTCCAGAGCCTTCAAAGGAAAGCAGGTGTTGCCTAGGGAGATTAGAGTATCGGTCGA,0.55 log2 normalized intensity
12,ATTCCCTTTCTCCTCCCCTCCCCTCCCCCCGCCTAGGGAGATTAGAGTATCGGTCGA,6.91 log2 normalized intensity
13,ATCGCCCTTTGAGGAGGCCTTTCCTGACCCGCCTAGGGAGATTAGAGTATCGGTCGA,2.78 log2 normalized intensity
14,TTGTATGTCCAAGGGTCACTCGACATTCATGCCTAGGGAGATTAGAGTATCGGTCGA,3.02 log2 normalized intensity
15,TCTTTAGGCCAAACAAAAATATGGACTTTGGCCTAGGGAGATTAGAGTATCGGTCGA,5.84 log2 normalized intensity
16,TGCCCTTTGTCCAGGGTGAGAGGGACCCTTGCCTAGGGAGATTAGAGTATCGGTCGA,2.41 log2 normalized intensity
17,AACACTTACACCTGGGTGCTCCCTCCCCCTGCCTAGGGAGATTAGAGTATCGGTCGA,4.36 log2 normalized intensity
18,TCAGAGATCAAGATACAGGTCAGACCCTGGGCCTAGGGAGATTAGAGTATCGGTCGA,0.993 log2 normalized intensity
19,CTGTTGGTGACTGACCCTGATCCCTCCCTGGCCTAGGGAGATTAGAGTATCGGTCGA,3.18 log2 normalized intensity
20,AGATGACCTTTGCCCTTGACTTTTTGTGGGGCCTAGGGAGATTAGAGTATCGGTCGA,7.08 log2 normalized intensity
21,CCTCCCTCCATGCTGTAGATTGTGGAATGTGCCTAGGGAGATTAGAGTATCGGTCGA,1.81 log2 normalized intensity
22,CCAAAGTCCAAAGTCCAGTCTTATCTGAGAGCCTAGGGAGATTAGAGTATCGGTCGA,7.12 log2 normalized intensity

row,Sequence,binding signal
1,CTGGTGTAGTGGGGAGGGCATGGACTTTGGGCCTAGGGAGATTAGAGTATCGGTCGA,5.45 log2 normalized intensity
2,GTCAAATCACTGAAGCGACCCCTCGAGGCAGCCTAGGGAGATTAGAGTATCGGTCGA,1.42 log2 normalized intensity
3,CTATGTCAGGCCATTTCACCTTTGCCCTGTGCCTAGGGAGATTAGAGTATCGGTCGA,6.82 log2 normalized intensity
4,GCAATGTGGACTTTGTCCTGTGGGCTGTAAGCCTAGGGAGATTAGAGTATCGGTCGA,7.35 log2 normalized intensity
5,CTCATTCCTATTCGGTGCTGACCTTTGTTCGCCTAGGGAGATTAGAGTATCGGTCGA,7.77 log2 normalized intensity
6,CATCTACCAGCGTAATTCTGGCTCTTTGAGGCCTAGGGAGATTAGAGTATCGGTCGA,0.87 log2 normalized intensity
7,GGGGCAGAGTGAGCAGCACTTTTGGAGTTTGCCTAGGGAGATTAGAGTATCGGTCGA,1.51 log2 normalized intensity
8,AGCGGCCTTCCCCTTTTTCTGTAAAGCTTTGCCTAGGGAGATTAGAGTATCGGTCGA,1.21 log2 normalized intensity
9,AGACTTTTTTTTTCTTAATTGCCCTTTGCCGCCTAGGGAGATTAGAGTATCGGTCGA,4.26 log2 normalized intensity
10,CAAGGGTCAGTTCATTAAAAAAAAAAAAAAGCCTAGGGAGATTAGAGTATCGGTCGA,1.19 log2 normalized intensity
11,CATTCTACCCCTGTGGTTGACCTTTAGTCTGCCTAGGGAGATTAGAGTATCGGTCGA,7.73 log2 normalized intensity
12,GTAAACTCCCTTTGATGCGGTCAGAGTTCAGCCTAGGGAGATTAGAGTATCGGTCGA,3.08 log2 normalized intensity
13,CATTCACATGACCTTTGTCCGTTCCTGCCTGCCTAGGGAGATTAGAGTATCGGTCGA,5.92 log2 normalized intensity
14,CTGCTTTTATGACCTTTGACTGCAGAAGATGCCTAGGGAGATTAGAGTATCGGTCGA,5.27 log2 normalized intensity
15,ATGCCGGCGTGACCCCCACTGCCTGCCTGCGCCTAGGGAGATTAGAGTATCGGTCGA,3.81 log2 normalized intensity
16,CCCCTTCTTAACATCAGAAGTTGGACTTTGGCCTAGGGAGATTAGAGTATCGGTCGA,7.59 log2 normalized intensity
17,CTGCCTTAGTCCCAGTATGGTCTCAGTAATGCCTAGGGAGATTAGAGTATCGGTCGA,-0.127 log2 normalized intensity
18,AGCCTACCCACCCACACCTCCCCTTTGTTTGCCTAGGGAGATTAGAGTATCGGTCGA,3.59 log2 normalized intensity
19,CCTAAGCCTTATTATCTGCTTTTATGACCTGCCTAGGGAGATTAGAGTATCGGTCGA,3.06 log2 normalized intensity
